Source: PubChem BioAssay
This is a sample that favours compounds with a hit; in the whole collection about 2.5% have one here.
Dyrk1A ADPGlo – rat Dyrk1A kinase inhibitors, primary screen, biochemical, single point, plate reader; ADP-Glo luminescence, NFATc1 peptide; 0.43% of 310,000 active; Dual specificity tyrosine-phosphorylation-regulated kinase 1A (Rattus norvegicus), Q63470; inhibition, % at 12.5 µM; in the data active = inhibition above about 50%
HSF-1 act – HSF-1 activators, primary screen, NIH3T3-HGL cells, MG132 stress, luminescence, single point; NIH3T3-HGL HSF-1 luciferase reporter, 8 h; 100% = twice DMSO control signal; AID 504408, 2011; activation, % at 9 µM; 1.7% of 300,000 active;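 active = mean replicate activation of at least 50% with a set share of replicates each reaching 50%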
aDG glyco act – activators of alpha-DG glycosylation, primary screen, uHTS, Pro5-aDG cells, AlphaScreen; alpha-DG glycosylation AlphaScreen (IIH6); 0% Pro5, 100% B10-LARGE cell signal; activation, % at 10 µM; 0.22% of 360,000 active;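 active = activation of at least 8% versus controls, or a plate z-score of at least 8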;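 note: Pro5 are CHO cells carrying HIG-tagged alpha-DG that lacks glycosylation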
NPR2 activator – human GC-B receptor activators, primary screen, HEK293 GC-B cells, cGMP TR-FRET, EC30 CNP; Atrial natriuretic peptide receptor 2 (Homo sapiens), P20594; 0% at EC30 CNP, 100% saturating CNP; activation, % at 10 µM; 0.11% of 370,000 active; AID 1920062, 2024;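 active = activation at 10 µM reaching about 35% in either raw or pattern-adjusted values, limit read from the data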
Target sequence (P20594 whole entry, looked up): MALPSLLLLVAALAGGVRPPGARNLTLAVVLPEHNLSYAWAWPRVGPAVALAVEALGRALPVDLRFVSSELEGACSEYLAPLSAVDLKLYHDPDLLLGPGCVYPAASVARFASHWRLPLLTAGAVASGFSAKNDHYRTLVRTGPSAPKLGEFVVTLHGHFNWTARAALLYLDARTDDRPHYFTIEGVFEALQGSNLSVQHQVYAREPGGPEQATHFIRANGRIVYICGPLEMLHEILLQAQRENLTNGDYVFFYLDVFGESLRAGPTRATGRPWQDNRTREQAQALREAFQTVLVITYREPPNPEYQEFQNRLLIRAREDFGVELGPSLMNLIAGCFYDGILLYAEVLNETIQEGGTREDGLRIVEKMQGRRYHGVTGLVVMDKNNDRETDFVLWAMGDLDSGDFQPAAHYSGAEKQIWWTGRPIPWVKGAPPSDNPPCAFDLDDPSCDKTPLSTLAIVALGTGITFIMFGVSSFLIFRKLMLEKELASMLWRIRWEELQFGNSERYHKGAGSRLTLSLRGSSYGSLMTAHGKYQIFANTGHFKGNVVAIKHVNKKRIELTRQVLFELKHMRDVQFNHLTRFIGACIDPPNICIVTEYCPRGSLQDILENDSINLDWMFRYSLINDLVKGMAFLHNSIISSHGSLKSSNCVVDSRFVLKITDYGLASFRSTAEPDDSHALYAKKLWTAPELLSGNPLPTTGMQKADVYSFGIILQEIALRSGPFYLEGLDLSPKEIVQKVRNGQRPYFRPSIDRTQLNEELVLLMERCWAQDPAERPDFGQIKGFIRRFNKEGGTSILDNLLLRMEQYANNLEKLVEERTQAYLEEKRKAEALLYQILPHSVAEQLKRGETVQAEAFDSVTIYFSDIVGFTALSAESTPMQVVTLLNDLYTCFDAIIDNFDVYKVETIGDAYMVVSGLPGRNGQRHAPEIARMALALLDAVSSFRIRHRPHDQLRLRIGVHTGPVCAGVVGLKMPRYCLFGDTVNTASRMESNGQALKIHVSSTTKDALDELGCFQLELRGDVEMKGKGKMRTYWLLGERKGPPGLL
HSF1 inh – HSF1 inhibitors in luciferase reporter cells, primary screen, cell-based, NIH3T3, luminescence; NIH3T3-HGL HSE-luciferase, MG132-induced, luminescence 8 h; active compounds read low; 0.77% of 300,000 active; AID 2098, 2009; activity change, negative = inhibition, % at 7.5 µM (by protocol);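 active = more than half of replicate wells show activity change below -50%, luminescence cut by over half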;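 note: luciferase reports HSF-1 transcriptional activity via heat shock element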
NPR1 activator – GC-A stimulated cGMP production enhancers – HEK293 GC-A cells, cGMP TR-FRET, EC30 ANP, primary screen; Atrial natriuretic peptide receptor 1 (Homo sapiens), P16066; 0% at EC30 ANP, 100% saturating ANP; activation, % at 10 µM; 0.14% of 370,000 active; AID 1671463, 2021; in the data active = activation above about 40%
Numbers stand for hits; i = inactive; nt = no result shown.

SMILES	Dyrk1A ADPGlo	HSF-1 act	aDG glyco act	NPR2 activator	HSF1 inh	NPR1 activator
Cc1ccc(-c2nnc(SCC(=O)Nc3nccs3)n2N)cc1	nt	i	i	i	-61	i
O=c1[nH]c(CCl)nc2cc(-c3ccc(F)cc3)sc12	i	53	i	i	i	i
CC1=NN(c2ccccc2)C(=O)C1N=Nc1ccc(C)cc1 (stereo unspecified)	nt	i	nt	nt	i	nt
Fc1ccc2cnc(C3=CCCCC3)cc2c1	i	nt	i	i	nt	i
Cc1ccc(C(=O)NCC#N)cc1	i	i	i	i	i	i
O=C(COC(=O)COc1ccccc1)Nc1cccnc1Cl	i	nt	i	i	nt	i
COc1ccc(OC)c(S(=O)(=O)Nc2ccccc2O)c1	i	90	i	i	i	i
CCOc1ccc(Nc2nc3ccccc3n2C)cc1	i	72.2	i	i	i	i
COc1cccc(C2CC(c3cccs3)=NN2C(=O)c2ccco2)c1O (stereo unspecified)	i	63	i	i	i	i
Cc1ccc(C(=O)NC(C#N)=C(Cl)Cl)cc1	nt	151	nt	i	i	i
O=C(/C=C/c1ccc(Br)cc1)NC(=O)c1ccccc1O	i	161	i	i	i	i
CCOC(=O)c1sc(C)c2c(=O)n(Cc3ccc(Cl)cc3)c(C)nc12	i	i	i	i	i	i
CCOC(=O)C(=Cc1c[nH]c2ccc(S(=O)(=O)N(C)C)cc12)C(=O)OCC	i	146	i	i	i	i
COC(=O)c1ccccc1NC(=O)CSc1nc(Nc2ccccc2)nc(N2CCOCC2)n1	i	77.5	i	i	i	i
O=S(=O)([O-])C(c1ccccc1)[n+]1ccccc1 (stereo unspecified)	i	i	i	i	i	i
Cc1ccc(O)c(NC(=O)CCCC(=O)O)c1	i	i	i	i	i	i
Cc1ccc(-c2csc(Nc3ccccn3)n2)cc1	i	i	i	i	i	i
COc1ccc(-c2cc(C(=O)Nc3ccc(Cl)cc3Cl)c3ccccc3n2)cc1OC	i	i	i	i	i	i
COC(=O)CN1C(c2cccc(Cl)c2)=Nc2ccc(Cl)cc2C1c1ccccc1 (stereo unspecified)	i	64	i	i	i	i
Cc1ccc(Nc2nc(NCCCN3CCOCC3)nc(N)c2[N+](=O)[O-])cc1	i	68.9	i	i	i	i
O=C(Nc1ccc(Cl)c(Cl)c1)N[C@@H]1CC[C@@H](CCn2cc(C3CCCCC3)nn2)O[C@@H]1CO	nt	nt	i	i	nt	i
O=c1c2ccccc2oc2ccc(C#CC3(O)CCCCC3)cc12	i	i	i	i	-86.1	i
COCCNC(=O)c1c[nH]c2ccc(S(=O)(=O)N3CCc4ccccc43)cc2c1=O	i	i	i	i	i	i
CCOc1cc(/C=C/c2nc3cc(C)c(C)cc3s2)ccc1OCC(=O)N1CCOCC1	i	i	i	i	i	i
COc1ccc(NCc2nnc(SCC(=O)Nc3cc(C)cc(C)c3)o2)cc1	i	i	i	i	i	i
SMILES	Dyrk1A ADPGlo	HSF-1 act	aDG glyco act	NPR2 activator	HSF1 inh	NPR1 activator
COc1ccc(NC(=O)CCN2CCN(S(=O)(=O)c3ccc(OC)cc3)CC2)cc1	i	i	i	i	-91	i
O=C(COc1ccc(F)cc1Cl)Nc1ccccc1C(=O)N1CCCCC1	i	i	i	i	i	i
O=C(CN1C(=O)C(c2ccc(F)cc2)=NC12CCCC2)Nc1ccc(F)cc1	i	i	i	i	i	i
CCOc1ccc(-c2nnc(SCc3nc4ccccc4[nH]3)n2N)cc1	nt	62.9	i	i	i	i
O=C1CCCC/C=C\C[C@H](CC(=O)N(CCO)Cc2ccccc2)C(=O)NCCO1	i	nt	i	i	nt	i
COc1ccccc1C(=O)Nc1sc(C(=O)N2CCCC2)c(C)c1C#N	i	i	i	i	i	i
CC(=O)Nc1ccc(C(=O)OCC(=O)NCc2cccs2)cc1	nt	nt	i	68	nt	i
COc1nc(C)ccc1-c1noc(-c2cccs2)n1	i	62	i	i	i	i
COc1ccccc1OCCOCCOc1ccc(C)cc1Br	i	i	i	i	i	i
CCOc1ccc(NS(=O)(=O)c2ccc(C(=O)N(C)CC(=O)Nc3ccc(C)cc3)cc2)cc1	i	59	i	i	i	i
NC(=O)CCC(C(=O)O)N1C(=O)c2ccc(O)cc2C1=O (stereo unspecified)	i	i	i	i	-54	i
CCn1c(Cc2ccccc2)nnc1SCC(=O)NC(C)(C)C	i	i	i	i	i	i
Nc1nc(SCC(=O)Nc2ccc([N+](=O)[O-])cc2Br)n[nH]1	i	57.8	i	i	i	i
CCc1ccc(C(=O)COC(=O)CNC(=O)c2cccs2)cc1	i	i	i	i	-86.3	i
Cc1cnc(NC(=O)C2CC(=O)N(c3cccc(Cl)c3)C2)s1 (stereo unspecified)	i	77	i	37	i	i
COc1ccc(CN=C(N)N=C(N)N)cc1Cl	i	i	i	i	i	i
O=C(O)Cn1c(SCCOc2ccc(Cl)cc2)nc2ccccc21	i	63	i	i	i	i
CN(C)c1ccc(C2Nc3cccc4cccc(c34)N2)cc1	i	i	i	i	i	i
Cc1ccc2ccc(C(Nc3ccccn3)c3ccccc3)c(O)c2n1 (stereo unspecified)	i	i	i	i	i	i
CCOc1ccc(NCc2nc3ccccc3n2CCOc2ccccc2)cc1	i	i	i	i	-52.4	i
COc1cc(/C=C(/C#N)c2ccccc2)ccc1Oc1ccc([N+](=O)[O-])cn1	i	i	i	i	i	i
O=C(N1CCOCC1)C12CCC3CC(CC(C3)C1)C2	i	i	i	i	-54	i
CCN(c1ccc(NC(=O)COC(=O)c2ccc3ccccc3n2)cc1)C(C)C	i	i	i	i	i	i
COc1ccc(/C=N/n2c(-c3cc(C)[nH]n3)n[nH]c2=S)cc1	nt	i	i	i	i	i
CCOc1cc(NC(=S)NCC2CCCO2)c(OCC)cc1NC(=O)c1ccc(C)cc1 (stereo unspecified)	i	i	i	i	i	i
Cc1ccc(S(=O)(=O)N2CCC(C(=O)N[C@@H](Cc3ccccc3)C(=O)O)CC2)cc1	i	i	i	i	-78	i
CNC(=O)C1CC(=O)N(c2ccc(C)cc2)C1 (stereo unspecified)	i	nt	i	i	nt	i
CC(=O)OC[C@@H]1CN(Cc2ccccc2)C[C@H](n2cnc3c(N4CCCC4)ncnc32)O1	nt	nt	i	i	nt	i
CCCCc1n[nH]c(=S)n1Cc1ccc(C)cc1	i	i	i	i	i	i
Cc1cc(NC(=O)CSc2nc3c(cc2C#N)CCCC3)no1	i	70.8	i	i	i	i
